In the library only some 22% were active in any assay of this set; here they are far more common.
LmPK inh: blocks Leishmania mexicana pyruvate kinase activity | purified LmPK, Kinase-Glo ATP luminescence, 1 h | Potency, µM (top dose mostly 57.5 µM), usual class: inhibitors | 290,000 compounds, 0.37% hits | AID 1721
Target sequence (Q27686 whole entry, looked up): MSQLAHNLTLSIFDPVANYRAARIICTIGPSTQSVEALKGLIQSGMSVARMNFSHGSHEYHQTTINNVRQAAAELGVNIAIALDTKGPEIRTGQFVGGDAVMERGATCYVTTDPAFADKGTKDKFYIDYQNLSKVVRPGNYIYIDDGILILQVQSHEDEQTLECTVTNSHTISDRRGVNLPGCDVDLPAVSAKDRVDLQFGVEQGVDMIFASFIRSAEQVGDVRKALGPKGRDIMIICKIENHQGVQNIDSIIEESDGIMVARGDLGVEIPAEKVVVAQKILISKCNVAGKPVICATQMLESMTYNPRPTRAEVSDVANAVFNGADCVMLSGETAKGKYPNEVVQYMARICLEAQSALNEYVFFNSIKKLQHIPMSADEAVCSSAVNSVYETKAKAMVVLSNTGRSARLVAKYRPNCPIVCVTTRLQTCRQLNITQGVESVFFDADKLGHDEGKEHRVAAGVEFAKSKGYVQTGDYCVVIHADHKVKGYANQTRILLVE
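qHTS format; LmPK 0.1 nM; substrates PEP 0.5 mM and ADP 0.1 mM. One-hour room-temperature incubation, then coupled luciferase luminescence; 0.5 nM enzyme wells mark activation.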
Cycloheximide cs: counter-screen for Shiga toxin inhibitors: cycloheximide protein synthesis inhibition | cell reporter, cycloheximide protein synthesis inhibition counterscreen | max response, % | 300,000 compounds, 12% hits | AID 2314; in the data active means max response mostly above about 13%, no sharp cut-off; inactive means mostly below about 14%; further: read at 38.3 µM for the half of the compounds with a filed dose
Pf growth 48h: P. falciparum growth inhibition at 48 hours (one generation); P. falciparum luciferase growth in erythrocytes, 48 h; Potency, µM (doses to about 28.7 µM), most hits filed as inhibitors; 310,000 compounds, 5.9% hits; AID 504832
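Parasite viability was followed by luminescence of a genomically integrated firefly luciferase. Cultures held 0.1% parasitemia at 2% hematocrit (final), incubated under 5% CO2 at 37 C.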
Pf growth 96h: P. falciparum growth inhibition at 96 hours; P. falciparum luciferase reporter growth, 96 h; Potency, µM (titrated, usually from 28.7 µM), usual class: inhibitors; 320,000 compounds, 6.9% hits; AID 504834
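Two-generation exposure (96 h) targets delayed-death phenotype. Reporter parasites carrying integrated firefly luciferase, in red cells at 2% hematocrit and 0.05% parasitemia final, kept at 37 C, 5% CO2; luminescence loss indicates inhibition.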
Shiga inhibitor: inhibitors of Shiga toxin in Vero cells; Vero cells, Shiga toxin protein synthesis inhibition reporter; inhibition, % at 38.7 µM; 290,000 compounds, 9.2% hits; in the data active means inhibition mostly above about 28%, no sharp cut-off; inactive means mostly below about 43%
Each line names hits and unclear results; the compound was inactive in the other large screens; ! = a repeat was not active. Unless noted, the call rests on the fitted dose curve; in most records, active means well fitted inhibition curve with a large enough effect; inconclusive means small, poorly fitted or top-dose-only effect, or another doubt; inactive means no such curve, though single readings can be large or run the other way.

Cc1oc2ccc(O)cc2c1C(=O)c1ccccc1	Cycloheximide cs 14.7
Cc1ccnc(SCC(=O)c2cc3ccccc3o2)n1	Cycloheximide cs 13
Cn1c(SCC(=O)c2cc3ccccc3o2)nnc1-c1ccccc1	none
O=C(N/N=C/c1ccccc1Cl)c1ccncc1	none
Cc1ccc(NC(=O)/C(=C\c2cccs2)NC(=O)c2ccccc2)cc1	Pf growth 48h inconclusive, Pf growth 96h 7.4µM
COc1cccc(CC(=O)N2CCCC(CO)(Cc3ccc(F)cc3F)C2)c1 (centres undefined)	Pf growth 96h 8.3µM
S=C(Nc1ccc2nsnc2c1)N1CCCCC1	Cycloheximide cs 11, Shiga inhibitor 42
O=C(CCOc1ccccc1)Nc1ccnn1C1CCN(C(=O)CCC(F)(F)F)CC1	Cycloheximide cs 23, Pf growth 48h inconclusive, Pf growth 96h 12µM
CCC1=Nc2cc(C(=O)NCCN3CCOCC3)ccc2Sc2ccc(C)cc21	Pf growth 48h inconclusive
O=C(Nc1nc2cc3c(cc2s1)OCCO3)c1ccc(N2C(=O)CCC2=O)cc1	Cycloheximide cs 31, Shiga inhibitor 50
Cc1ccc2c3c(cccc13)-c1ccccc1C2=O	Cycloheximide cs 28
NS(=O)(=O)Nc1c(Br)cc(Br)c2cccnc12	none (no result: LmPK inh, Pf growth 48h, Pf growth 96h)
CN(C)c1ccc2c(c1)N=C(c1ccco1)OP2(=S)N1CCOCC1 (centres undefined)	Cycloheximide cs 31, Shiga inhibitor 77
O=C(O)CSc1ncnc2nc[nH]c12	none (no result: Pf growth 48h)
Cc1ccc(C(=O)NCC(=O)OCC(=O)NCC(F)(F)F)cc1	Cycloheximide cs 17.6
COCCCNC(=S)NNC(=O)C1CC1c1ccc(C(C)(C)C)cc1 (centres undefined)	Pf growth 48h inconclusive
O=C(C[n+]1ccccc1)N/N=C/c1ccccc1Cl	Pf growth 96h inconclusive (no result: LmPK inh, Cycloheximide cs, Shiga inhibitor)
Cc1cccc(NC(=O)N2CCCCCC2)c1	Cycloheximide cs 38, Pf growth 96h inconclusive, Shiga inhibitor 56
CCCn1nc(C(=O)Nc2ccc(-n3cnnn3)cc2)c2ccccc2c1=O	none (no result: LmPK inh, Cycloheximide cs, Shiga inhibitor)
COc1ccc(/C=N/NC(=O)Cc2csc(Nc3cccc(C(F)(F)F)c3)n2)cc1C	none
O=C(CSc1ncccc1C(=O)O)c1ccc2ccccc2c1	Cycloheximide cs 45, Shiga inhibitor 100
C=CCOC(=O)C1=C(C)Nc2nnnn2C1c1ccc(OC)cc1OC (centres undefined)	none (no result: Pf growth 48h)
CCCCCOP(=O)(c1ccccc1)c1ccccc1	Pf growth 48h 12µM, Pf growth 96h 9.3µM
Cc1ccc(SCCNCc2ccco2)cc1	Cycloheximide cs 14
Cc1cc(C)c(C)c(OCC(=O)O/N=C(\N)c2ccncc2)c1	Pf growth 48h inconclusive
O=C(O)CCC(=O)N1CCc2cc(S(=O)(=O)Nc3ccc4c(c3)OCCO4)ccc21	Pf growth 96h 13µM (no result: Pf growth 48h)
O=C1NC(=S)N/C1=C/c1cccc([N+](=O)[O-])c1O	Pf growth 48h inconclusive, Pf growth 96h 1.9µM
N/C(=N\OC(=O)COc1ccc(Cl)cc1Cl)c1ccccn1	Cycloheximide cs 35, Shiga inhibitor 48
Cc1ccc(OCC(=O)O/N=C(\N)c2ccncc2)c(C)c1	Cycloheximide cs 32.8, Shiga inhibitor 113.6
O=C(Nc1ccc(F)c(Cl)c1)N1CCCCCC1	Cycloheximide cs 26, Shiga inhibitor 52
O=C(Nc1ccc(O)cc1)/C(=C\c1cccs1)NC(=O)c1ccccc1	none
O=C1NC(=S)N/C1=C/c1cc([N+](=O)[O-])ccc1O	none (no result: Pf growth 48h)
CN(CC(=O)Nc1ccccc1C(F)(F)F)C(=O)c1cccc(-n2cccc2)c1	none (no result: LmPK inh, Cycloheximide cs, Shiga inhibitor)
CC1(C)Cc2c(C#N)c(N3CCN(C(=O)c4ccco4)CC3)nc(-c3ccco3)c2CS1	Pf growth 48h 4.7µM, Pf growth 96h inconclusive
CCN(CC)c1ccc(SS(=O)(=O)O)cc1	Pf growth 48h 13.1µM, Pf growth 96h 10.4µM!
Cc1ccn2c(Nc3ccccc3)c(-c3ccccn3)nc2c1	Pf growth 48h 2.1µM
COc1ccc(O)c(/C=N/NC(=S)NCCc2ccccc2)c1	Pf growth 48h 2.6µM, Pf growth 96h inconclusive
CC1(C)Cc2c(C#N)c(SCC(=O)c3ccccc3)nc(N3CCOCC3)c2CS1	Pf growth 48h 2.3µM, Pf growth 96h inconclusive
CC(C)(C)c1ccc(C(=O)NC(=S)NCc2ccco2)cc1	Cycloheximide cs 24, Pf growth 48h inconclusive
CC(=O)c1cccc(S(=O)(=O)N(Cc2cc3cc4c(cc3[nH]c2=O)OCCO4)CC2CCCO2)c1 (centres undefined)	Pf growth 96h 13µM
Oc1c(Cl)cc(Cl)c2cccnc12	Pf growth 48h 8.49µM, Pf growth 96h 4.26µM!
CCN(CC(=O)NC1CCS(=O)(=O)C1)C(=O)/C=C/c1cccs1 (centres undefined)	none
COCc1ccc(CN2CCC(n3nccc3NC(=O)CCOc3ccccc3)CC2)o1	Pf growth 96h inconclusive
COc1ccc(C(C)NC(=O)Cc2cccs2)cc1OC (centres undefined)	none
NC(=O)CSc1oc(-c2ccco2)nc1S(=O)(=O)c1ccc(F)cc1	Pf growth 96h inconclusive
C=CCN1CC(C(=O)N(CCCN(C)C)C(=O)NCC)CC2c3cccc4[nH]cc(c34)CC21 (centres undefined)	Pf growth 48h 19µM, Pf growth 96h 10.7µM (no result: LmPK inh)
Cc1ccc(Oc2ccccc2/C=C/C(=O)O)cc1	none
Clc1cccc2c1Sc1ccccc1CC2N1CCNCC1 (centres undefined)	Pf growth 48h inconclusive, Pf growth 96h 10µM
O=C(CCc1ccccc1)N/N=C/c1cc(Br)ccc1O	Pf growth 48h 4.1µM, Pf growth 96h 6.6µM
COc1ccc(-n2c(=S)[nH]c3c(sc(=S)n3-c3ccccc3)c2=O)c(OC)c1	none
O=C(Nc1ccc(F)c(Cl)c1)N1CCCC1	none
CCCNC(=O)C(Cc1ccccc1)NC(=O)c1ccc(-c2ccccc2)cc1 (centres undefined)	Pf growth 96h 1.5µM (no result: LmPK inh, Cycloheximide cs, Shiga inhibitor)
N/C(=N\OC(=O)COc1cc(Cl)c(Cl)cc1Cl)c1ccncc1	none
CC(C)CNC(=O)CN1c2cccc3cccc(c23)S1(=O)=O	none
O=C(CCC(=O)c1cccs1)NCc1cccc(C(F)(F)F)c1	none (no result: LmPK inh, Cycloheximide cs, Shiga inhibitor)
CC1CCC/C(=N/Nc2nc3ccccc3s2)C1 (centres undefined)	Cycloheximide cs 45, Shiga inhibitor 123
CCN(CC)C(=O)N[C@@H]1C=C2c3cccc4[nH]cc(c34)C[C@H]2N(C)C1	Pf growth 48h inconclusive (no result: LmPK inh, Cycloheximide cs, Shiga inhibitor)
Cc1ccc(C)c(NC(=S)NC2CC3CCC(C2)N3Cc2ccco2)c1 (centres undefined)	Pf growth 48h inconclusive, Pf growth 96h 12µM
CC(=O)c1ccc(NC(=O)C2=CC(c3ccco3)=NS(=O)(=O)N2C)cc1	Cycloheximide cs 15

Bioassay records (PubChem)
